# Assay results as given in PubChem BioAssay.
# A number with no mark means an inactive call. How the calls were made is not given here.
# Target: Pantothenate synthetase (Mycobacterium tuberculosis (strain ATCC 25618 / H37Rv)) (UniProt P9WIL5)
# Test: Recombinant Mtb pantothenate synthetase (PanC) inhibitors, coupled enzyme, confirmatory (AID 375);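 further: 0% = full reaction with vehicle and 100% = no enzyme background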
# Settings: coupled enzyme assay; at 10 µM, active compounds read high
# Pantothenate synthetase (Mycobacterium tuberculosis (strain ATCC 25618 / H37Rv)), sequence (P9WIL5 whole entry, looked up): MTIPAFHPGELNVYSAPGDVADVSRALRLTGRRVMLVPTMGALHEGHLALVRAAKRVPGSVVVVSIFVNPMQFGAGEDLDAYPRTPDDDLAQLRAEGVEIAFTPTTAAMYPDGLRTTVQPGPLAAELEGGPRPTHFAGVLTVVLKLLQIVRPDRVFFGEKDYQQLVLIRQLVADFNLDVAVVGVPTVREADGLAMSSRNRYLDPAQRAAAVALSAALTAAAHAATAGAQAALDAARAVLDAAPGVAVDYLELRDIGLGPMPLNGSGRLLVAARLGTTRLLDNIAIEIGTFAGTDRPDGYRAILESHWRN
row,Structure (SMILES),inhibition
1,Cc1ccc(/C=N/n2nnnc2N)o1,0%
2,CCOc1ccc(C2CC(=O)NC3=C2C(=O)CCC3)cc1Cl (stereo not given),0%
3,CSc1nnc(-c2ccc(NC(=O)CCc3ccccc3)cc2)n1C,0%
4,COC(=O)c1cccc(S(=O)(=O)N2CCC(C)CC2)c1,3%
5,Cc1cc(C)c2c(=O)n(CC(=O)NCCCN3CCN(c4ccccc4F)CC3)sc2n1,0%
6,Cc1cccc(N=C2NC(=O)CS2)c1C,0%
7,CCN(CC)S(=O)(=O)c1ccc2c(c1)nc(SCn1nnc3ccccc3c1=O)n2CC,0%
8,CC1CCC(NC(=O)C2(C)CCC(=O)N2Cc2cccnc2)CC1 (stereo not given),0%
9,CCN(CC)C(=O)c1ccc(O)c(OC)c1,0%
10,COc1cc2c(OC)cccc2cc1C(=O)O,0%
11,O=C1c2ccccc2C(O)(Cc2ccccc2)N1Cc1ccco1 (stereo not given),2%
12,Cc1ccccc1N(C)S(=O)(=O)c1ccc2[nH]cc(C(=O)NCC3CCCO3)c(=O)c2c1 (stereo not given),10%
13,Cc1c(C(=O)Nc2ccncc2)oc2c1C(=O)CC(C)(C)C2,5%
14,NC(=O)C(Cc1ccccc1)NS(=O)(=O)c1ccc(N2CCCC2=O)cc1 (stereo not given),0%
15,CCOc1ccc2nc(Nc3nc4c(c(=O)[nH]3)CCC4)nc(C)c2c1,0%
16,COc1ccc(-c2coc3cc(O)cc(O)c3c2=O)cc1,5%
17,CCOCCCNC(=O)CCNS(=O)(=O)c1ccc(C)cc1,2%
18,COc1cc(C2c3c(n[nH]c3C)C(=O)N2c2ccc(C)cc2)ccc1O (stereo not given),0%
19,CCCC(=O)NCCc1cc2c(C)ccc(C)c2[nH]c1=O,0%
20,COC(=O)c1cc(OC)c(OCc2cc(C(=O)OC)oc2C)c(OC)c1,2%

row,Structure (SMILES),inhibition
1,C[C@H](CS)C(=O)N1CCC[C@H]1C(=O)O,2%
2,CCCC(=O)N1c2ccccc2NC2=C(C(=O)CCC2)C1c1ccc(F)cc1 (stereo not given),5%
3,Cc1[nH]nc(N=CC2=C(O)CC(C)(C)CC2=O)c1-c1ccccc1,5%
4,Cc1ccc(OCc2nnc(SCC(=O)Nc3ccc4c(c3)OCO4)n2C)cc1,0%
5,COc1ccc(C(=O)NCC(=O)NC2=NCCS2)cc1,0%
6,O=C(CSc1n[nH]c(-c2ccco2)n1)Nc1sc2c(c1C(=O)Nc1ccccc1)CCCC2,0%
7,CC1CCN(S(=O)(=O)c2ccc(NC(=O)CSc3nnnn3C)cc2)CC1,2%
8,CN1CCCN(C(=O)c2cc(=O)[nH]c3ccccc23)c2nc3ccccc3nc21,0%
9,N#CCCn1cnc2ccccc21,0%
10,COc1ccc(C(=O)NCCn2ccc3ccccc32)c(OC)c1,5%
11,COc1ccc2c(CC(=O)Nc3nnc(C4CC4)s3)coc2c1,0%
12,CCc1cccc(NS(=O)(=O)c2c(C)n[nH]c2C)c1,0%
13,CCC(C(=O)OCCN(CC)CC)c1ccccc1 (stereo not given),0%
14,CCCSc1nnc(N2C(=O)CC(c3ccsc3)C3=C2CCCC3=O)s1 (stereo not given),0%
15,O=S(=O)(c1cccc2cnccc12)N1CCCNCC1,3%
16,COCCSc1nnc(NC(=O)CSCc2ccccc2)s1,0%
17,Cn1c(SCc2nnc3n2CCCCC3)nc2ccccc21,0%
18,CCC1c2ccc(C)n2CCN1C(=O)Nc1ccccc1OC (stereo not given),9%
19,N#CC1=C(N)N(c2ccccc2)C(c2ccccc2)C1(C#N)C#N (stereo not given),0%
20,Cc1ccc(-n2ncc3c(N4CCCC(C)C4)ncnc32)c(C)c1 (stereo not given),5%
